Source: PubChem BioAssay AID1578 (Sanford-Burnham Center for Chemical Genomics, 2009)
In all, about 290,000 compounds went through this assay and about 3,000 (1%) were called active. The list comes from a sample in which actives are over-represented; it also holds similar structures and randomly drawn compounds. A number with no mark means an inactive call. No stated cut-off is given here; in the data, active means inhibition mostly above about 36% (no sharp cut-off); inactive means mostly below about 34%.

test: NOD1 signaling inhibitors, primary screen, cell-based, luminescence, uHTS (AID 1578); conditions: NOD1-driven NF-kB luciferase reporter cells, at 4 µM, hits give high values;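 further: HEK-293T reporter cells stimulated with the NOD1 agonist gamma-tri-DAP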

Structure (SMILES) | inhibition
CCOC(=O)c1c(C)sc2c1N(C(=O)CN(CC)CC)c1cc(Cl)ccc1S2 | -0.4%
O=C(CSc1cccc2cccnc12)N/N=C/c1ccncc1 | -32.7%
CCOc1ccc(-c2nc(N)ncc2-c2ccc(Cl)cc2)c(O)c1 | 34.1% (active)
CCCCCCCCCC[N+](C)(C)CC/C=C1/c2ccccc2Sc2ccc(Cl)cc21 | -0.8%
CNC(=S)NNC(=O)c1sc2cc(C(F)(F)F)cnc2c1-c1ccccn1 | -34.8%
O=C(CN1CC[n+]2c(-c3cccs3)csc21)c1ccc(-c2ccccc2)cc1 | 56.9% (active)
Cc1ccc(Cn2nnc3c(=O)[nH]c(C4CCCN(S(=O)(=O)c5ccc(F)cc5)C4)nc32)cc1 (stereo not drawn) | -17.1%
COc1nc(OC)nc(Oc2ccc(Cl)cc2[N+](=O)[O-])n1 | 0.6%
COC1(OC)C(/C=C/c2ccc(Cl)cc2)C(C#N)(C#N)C1(OC)OC (stereo not drawn) | 62.6% (active)
CCCCOCCCNc1ncnc2c1[nH]c1ccccc12 | 65.9% (active)
Cc1ccc(COc2ccc(-c3nnco3)cc2)cc1 | -12.2%
C[C@@H]1C=C(C(=O)NCc2ccccc2)O[C@H](OCc2ccc(CO)cc2)C1 | -6.2%
O=C(O)C(Cc1ccccc1)N1C(=O)/C(=C/c2ccccc2)SC1=S (stereo not drawn) | 40.1%
Cc1nc(N2CCN(c3ccccn3)CC2)c2c(C)c(C(=O)Nc3ccc(Cl)cc3)sc2n1 | -14%
CCOc1cc(/C=N/NC(=O)CSc2cccc3cccnc23)ccc1O | -32.2%
O=C1c2ccccc2C2=Nc3ccccc3SC(c3ccc(Cl)cc3)C12 (stereo not drawn) | 74.7% (active)
CC(C)(C)c1ccc(NC(=O)N2CCCN(c3ccc([N+](=O)[O-])cn3)CC2)cc1 | 0.9%
CCN(CC)c1c([N+](=O)[O-])c(=O)n(CC)c2ccccc12 | -5.5%
Cc1ccc(C2=NNC3(CCOC(C)(C)C3)S2)cc1 (stereo not drawn) | 74.5% (active)
CCCOc1ccc(/C=N/Nc2ccccc2[N+](=O)[O-])c(O)c1 | 55.7%
Cn1c(=O)oc2cc(S(=O)(=O)NCCC(=O)N3CCN(c4ccccc4)CC3)ccc21 | -5.7%

Structure (SMILES) | inhibition
CCOC(=O)c1ccc(NC(=O)c2cc(C)nn2-c2ccccc2)cc1 | -1.2%
Cc1ccc(CN2CCSc3ccc(C(=O)N4CCN(c5ncccn5)CC4)cc32)cc1 | 34.2% (active)
CCOC(=O)N1CCN(C(=O)c2c[nH]c3ccc(S(=O)(=O)N(C)c4ccc(F)cc4)cc3c2=O)CC1 | -23.5%
COc1ccc(C(=O)N/N=C/c2ccc(OC)c(COc3ccc(F)cc3F)c2)cc1 | 38.8%
O=C(CCN1C(=O)/C(=C/c2ccc(F)cc2)SC1=S)Nc1cc([N+](=O)[O-])ccc1O | -1.3%
CCCn1nnnc1SCC(=O)N1CCCc2ccccc21 | -20%
Cc1ccc2nc(-c3ccc(O)c(O)c3)cn2c1 | -18.6%
COCCn1c(C)cc(C2=NNC(=NC3CC3)SC2)c1C | 107% (active)
Cc1noc(C)c1COC(=O)[C@@H](NC(=O)c1ccccc1Cl)C(C)C | -17.3%
C(=N\Nc1ccccn1)/c1ccc2c(c1)OCCO2 | -30.1%
NC(=O)COc1cccc(/C=N/NC(=O)c2ccc(-n3cccc3)cc2)c1 | 39.2% (active)
Cc1[nH]n(-c2ccccc2)c(=O)c1/C=N/NC(=O)c1ccccc1F | -9.2%
O=C1CC(c2ccccc2F)c2cc3c(cc2N1)CCC3 (stereo not drawn) | 8.6%
C=CCn1c(COc2ccccc2)nnc1SC(C)C(=O)N/N=C/c1cc(Cl)ccc1O (stereo not drawn) | 2%
CN(CCN1CCOCC1)Cc1nc(-c2cccs2)no1 | -22.4%
CCOC(=O)CSc1ccc2nnc(-c3ccccc3)n2n1 | -21.3%
Cc1nn(C)cc1CN1CCC(n2nccc2NC(=O)CCCc2ccccc2)CC1 | -26.7%
COc1ccc(C(=O)N2CCN(c3nc4ccccc4o3)CC2)cc1OC | 19.2%
CC(=O)Nc1cccc(C(=O)/C=C/c2ccc(F)cc2)c1 | -34.5%
Cc1nc(N)ncc1-c1ccc2c(c1)OCO2 | 2.9%
CCc1ccccc1NC(=O)CCc1c(C)nn(-c2ccc(N3CCOCC3)nn2)c1C | 20.1%

Structure (SMILES) | inhibition
Nc1ccc(-c2cc3ccccc3oc2=O)cc1 | 63.5% (active)
COc1ccc(/C=C/C(=O)O/N=C(\N)c2cccnc2)cc1OC | -10%
O=C(NCc1cccnc1)c1ccc(-c2ccc(Cl)cc2)o1 | -19.4%
O=C(Nc1ccc(Cl)cc1)Nc1cc([N+](=O)[O-])ccc1F | 30.3%
Cc1ccc(-c2cc(NC(=O)CCl)n(-c3ccccc3)n2)cc1 | 16%
COCCN(C(=O)CCC(=O)Nc1cc(C)on1)C(C(=O)NC1CCCC1)c1ccccc1C (stereo not drawn) | -13.7%
N#C/C(=C\c1cccc([N+](=O)[O-])c1)c1nnc2n1CCCCC2 | 9%
Cc1nnc(NC(=O)c2c(F)c(F)c(F)c(F)c2F)s1 | -22.9%
CN(Cc1ccc2nonc2c1)Cc1nc(Cc2cccc(F)c2)no1 | -14.8%
CN1C(=O)/C(=C/c2cccc(Cl)c2)Sc2ccc(C(=O)NCc3cccnc3)cc21 | 4.4%
O=C1NC(=O)/C(=C\c2ccc(OCc3cccc(C(=O)O)c3)c(Cl)c2)N1 | -17.1%
CCCC(=O)C1=C(O)C(C(=O)OC)C(C)(C)CC1=NC (stereo not drawn) | 11.5%
Cc1cc(C)c(S(=O)(=O)N2CCOCC2)c(C)c1N(C)S(=O)(=O)c1ccccc1 | -19.6%
Cc1ccc(S(=O)(=O)NC(Cc2ccccc2)C(=O)O)cc1 (stereo not drawn) | -30.6%
CCc1ccc(N/C(SCc2cccc(F)c2)=C(/C#N)C(=O)NCc2ccco2)cc1 | 3.2%
Cc1cccc(C)c1OCC(=O)Nc1cccc(C(=O)O)c1 | -10.3%
Cc1ccc(C(NC(=O)N2CCOCC2)=C(Cl)Cl)cc1F | 32.1%
CC(=O)c1cc2c(cc1NC(=O)CCn1cccc1)OCO2 | 5%
CCOC(=O)N/N=C/c1c(C)nn(-c2ccccc2Cl)c1Cl | -46.5%
COc1ccc(C2(O)CCN(C(=O)NC3CCCCC3)CC2)cc1 | -14.2%
Cc1c(C(=O)O)oc2ccc(S(=O)(=O)N3CC(C)CC(C)C3)cc12 (stereo not drawn) | -13%
